This is a sample that favours compounds with a hit; in the whole collection about 7.9% have one here.
SW480 rerep = DNA re-replication induction in SW480 cells | SW480 DNA re-replication, Hoechst DNA content imaging, 48 h | Potency, µM (top dose mostly 46.1 µM), without a hit: at the top dose re-replication activation, actives largely listed as activators | hit rate 1.8% among 340,000 | AID 624297; further: % of control where 0% means no effect; nearly all actives have a fitted effect of over 55% in size
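250 cells/well; 23 nL cpd via pin tool; 48 hr, 37 C, 5% CO2; Hoechst 40 min; imager read of total nuclear intensity, ex 405/em 500-530 nm.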
KB-3-1 cytotox = KB-3-1 parental cell cytotoxicity | KB-3-1 viability, CellTiter-Glo ATP luminescence, 72 h | Potency, µM (series often up to 46.1 µM), hits mostly cytotoxic | hit rate 1.4% among 400,000 | AID 1347075; further: on the % scale 0 is the no-effect control and ±100 the full control effect; nearly all actives have a fitted effect of over 60% in size
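Using CellTiter-Glo luminescence, growth of non-resistant KB-3-1 adenocarcinoma cells is assessed 72 h after pin-tool compound addition at 37 °C. Normalized responses across the concentration series yield fitted curves.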
KB-V1 cytotox = KB-V1 MDR subline cytotoxicity; Potency, µM (top dose mostly 46.1 µM), usual class: cytotoxic; hit rate 3.4% among 400,000; KB-V1 MDR cells viability, CellTiter-Glo, 72 h; further: on the % scale 0 is the no-effect control and ±100 the full control effect; nearly all actives have a fitted effect of over 60% in size
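qHTS viability screen in drug-selected KB-V1 MDR cells: 72 h compound treatment at 37 degrees C, ATP luminescence end point.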
HT1080 IDH1KD tx = kills HT-1080 cells with IDH1 knockdown; HT-1080 IDH1 knockdown viability, ATP luminescence, 48 h; Potency, µM (top dose mostly 46.1 µM), for inactives: at the top dose activity, negative = toxicity, actives largely listed as cytotoxic; hit rate 2% among 360,000;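 further: 0% = DMSO wells and -100% = cell-free medium wells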
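CellTiter-Glo luminescence after 48 h compound exposure at 37 degrees C of IDH1-knockdown HT-1080 cells in 5% FBS RPMI. %Activity scaled between DMSO wells and cell-free media wells, with curves fitted and assigned curve classes.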
MCF10A rerep = DNA re-replication induction in MCF 10a cells; Potency, µM (titrated, usually from 46.1 µM), without a hit: at the highest dose activity, positive = re-replication, actives largely listed as activators; hit rate 2.9% among 350,000; AID 624296; MCF 10A DNA re-replication, Hoechst nuclear intensity, 48 h; further: % of control where 0% means no effect; nearly all actives have a fitted effect of over 50% in size
HT1080-NT tox = kills 2HG-producing HT-1080-NT fibrosarcoma cells; HT-1080-NT fibrosarcoma viability, CellTiter-Glo ATP luminescence, 48 h; Potency, µM (highest dose often 46.1 µM), inactives show top-dose activity, negative = less viability, most hits filed as cytotoxic; hit rate 1.6% among 360,000;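 further: NT is the 2HG producing partner of a matched IDH1 knockdown line; 0% = DMSO-treated cells and -100% = media-only wells without cells; nearly all actives have a fitted effect of over 55% in size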
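Viability by CellTiter-Glo luminescence after 48 h compound exposure at 37C of HT-1080-NT cells (750/well, RPMI, 5% FBS). % activity scaled between DMSO wells and medium-only wells, then curve-fitted and categorized by curve class.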
* = called active by the depositor; i = inactive; ? = inconclusive; . = no result shown; [ ] = dose if it differs, or a comment. The call rests on the fitted dose curve; in most records, active means well fitted curve in the direction sought with a large enough effect; inconclusive means small, poorly fitted or top-dose-only effect, or another doubt; inactive means no such curve, though single readings can be large; an effect the other way counts as inactive or inconclusive. Potency means the concentration at half of the fitted maximal effect.

SMILES	SW480 rerep	KB-3-1 cytotox	KB-V1 cytotox	HT1080 IDH1KD tx	MCF10A rerep	HT1080-NT tox
CCc1cc(C(c2ccncc2)N2CCN(C)CC2)c(NC(=O)c2ccccc2)s1 (configuration not stated)	-693.2%	i	20.6µM*	0.2%	-34.1%	-1.4%
CCOc1ccc2nc(NCCNC(=O)Nc3ccccc3)c(C#N)cc2c1	?	i	?	?	?	?
CCc1ccc(NC(=O)CN(c2ccc(C)cc2)S(=O)(=O)c2c(C)nn(C)c2C)cc1	.	i	i	.	.	.
COc1ccccc1CNC(=O)C1CCCN(S(=O)(=O)c2ccc3c(c2)oc(=O)n3C)C1 (configuration not stated)	.	i	i	.	.	.
O=C(c1cc(N2C(=O)C3C4CCC(C4)C3C2=O)ccc1Cl)N1CCN(c2ccccc2)CC1 (configuration not stated)	?	i	3.26µM*	1.1%	-35.6%	-11.2%
CCNc1cc(S(=O)(=O)C(F)(F)F)ccc1N	0.6%	?	23.1µM*	9.4%	19.1%	0.7%
CC(=O)c1cccc(NC(=O)c2cccc3c(-c4cnn(C)c4)coc23)c1	.	i	?	18.2%	.	10.3%
CN(C)C=NC1=NN(c2cccc(C(F)(F)F)c2)CC1	-3.8%[9.22 µM]	20.6µM*	2.06µM*	-11.2%	13.7%	-17.2%
CCOc1ccc(N(CC)S(=O)(=O)N2CCCC(C(=O)Nc3ccc(OC)c(Cl)c3)C2)cc1 (configuration not stated)	.	i	i	.	.	.
COc1ccc(-c2csc(NC(=O)Cc3ccccc3)n2)cc1OC	-5.8%	i	i	0.0%	-1.1%	3.2%
CCCCNS(=O)(=O)c1ccc(NC(=O)Cc2ccc(OC)cc2)cc1	-1.0%	i	i	-8.9%	2.8%	-0.5%
CCC(C)[C@H](NC(=O)Nc1ccc2c(c1)OCCO2)C(=O)O (some centres not stated)	18.4µM*	i	i	5.0%	?	-7.4%
Cc1cc(NC(=O)Cc2c(F)cccc2Cl)no1	?	i	i	-9.9%	7.31µM*	4.8%
CC(C)COC(=O)c1ccc2c(c1O)C(=O)c1ccccc1C2=O	?	i	14.6µM*	19.2%	?	4.0%
CC1(Oc2ccc(Cl)cc2)CCN(Cc2ccc(-c3ccccn3)cc2)C1 (configuration not stated)	.	i	i	-16.4%	.	-13.5%
COc1cc(Cl)c(C)cc1NC(=O)CSc1nc2c(c(=O)[nH]1)CCCC2	.	i	i	.	.	.
CSc1ccc(/C=N/n2c(Cc3ccc(Br)cc3)n[nH]c2=S)cc1	?	i	i	-4.8%	28.2%	-20.4%
COc1ccc2c(c1)c1c(c(=O)n(-c3ccccc3C)c(=O)n1Cc1cccc(C(F)(F)F)c1)n2C	.	i	i	.	.	.
Cc1ccccc1NS(=O)(=O)c1ccc(C(=O)N2CCCC2)cc1	-5.4%	i	20.6µM*	5.9%	2.8%	3.3%
COc1cc2c(cc1OC)CN(c1nc(CN3CCCCC3)nc3sc4c(c13)CCCC4)CC2	?	i	i	2.5%	?	4.7%
CN1/C(=C\C=C(/C#N)C(=O)Nc2ccccc2F)C(C)(C)c2ccccc21	16.6%	i	i	1.5%	?	-2.0%
CC(C)Sc1nc2ccccc2c(=O)[nH]1	-20.7%	i	i	-15.3%	4.8%	-3.7%
Cc1cccc(N2C(=O)CSC23C(=O)N(Cc2cccc(F)c2)c2ccccc23)c1 (configuration not stated)	.	?	14.6µM*	.	.	.
CC(C)C1C(C#N)=C(N)Oc2n[nH]c(-c3ccc4ccccc4c3)c21 (configuration not stated)	?	?	8.2µM*	?	-3.2%	?
CCc1nc2c(OCc3ccc(F)cc3)cccn2c1N(C)C(=O)COc1ccccc1	.	23.1µM*	6.51µM*	?	.	?
SMILES	SW480 rerep	KB-3-1 cytotox	KB-V1 cytotox	HT1080 IDH1KD tx	MCF10A rerep	HT1080-NT tox
COc1ccccc1/C=C1\CCC(C2CCCC2)C1=O (configuration not stated)	-2.5%	i	i	16.5%	18.4µM*	9.6%
CCOc1ccc(Nc2oc(-c3ccc(Cl)cc3)nc2C#N)cc1	?	?	?	?	20.6µM*	-28.1%
CCN(C(=O)COC(=O)CNC(=O)c1ccc2ccccc2c1)C1CCS(=O)(=O)C1 (configuration not stated)	-35.0%	i	i	-1.3%	5.8µM*	-5.8%
CCOC(=O)c1ccc(N2C(=O)c3n[nH]c(C)c3C2c2ccccn2)cc1 (configuration not stated)	-2.3%	i	i	-3.0%	3.2%	-4.0%
COc1cccc(N2[C@@H](CC(C)=O)c3ccc(/C=C/C(C)=O)cc3S2(=O)=O)c1	11.2%	?	?	?	20.6µM*	10.3%
CC(C)Cc1nc(Nc2ccccc2C#N)c2nnn(Cc3ccccc3)c2n1	?	i	?	18.4µM*	4.7%	?
COc1ccccc1N=CC=C1OC(C)(C)C(C)(C)O1	?	i	i	?	20.6µM*	-18.3%
COc1ccc(NS(=O)(=O)c2cccc(NC(=O)c3ccc(Cl)nc3)c2)cc1	?	?	2.91µM*	6.51µM*	-6.5%	1.64µM*
CCCCCCCCCC[Si](C)(C)CCC(=O)N[C@@H](Cc1ccc(C)cc1)c1ccccc1	.	i	i	.	.	.
CC(C)(C)OC(=O)N1CCC(c2c(C(=O)NCc3ccco3)cnn2-c2ccc(F)cc2F)CC1	.	i	i	.	.	.
COc1ccc(OC)c(CNC(=O)Cc2ccc(NC(=O)N3CCSc4ncccc43)cc2)c1	.	i	i	.	.	.
Cc1cc(C)cc(NC(=O)NCCn2nnc3cc(S(=O)(=O)N(C)C)ccc32)c1	.	i	i	.	.	.
CCCN(C(=O)Cc1nc(-c2ccc(OC)cc2)no1)c1ccccc1C	.	i	i	.	.	.
O=C(CSc1nc(NS(=O)(=O)c2ccccc2)cc(=O)[nH]1)Nc1ccc(Cl)cc1	-23.0%	?	i	-5.4%	-0.2%	1.4%
Cc1cc(N(C)C)c(C)cc1/C=C/c1ccnc2ccccc12	.	2.91µM*	6.51µM*	.	.	.
O=C(NC(=S)NCc1cccnc1)c1ccccc1[N+](=O)[O-]	-32.4%	i	23.1µM*	14.4%	0.6%	0.3%
Cc1ccc(CN(Cc2ccco2)C(=O)COc2ccccc2C)cc1	.	i	i	.	.	.
CCOc1cccc(C(=O)Nc2cccc(-c3nnc(-c4ccccc4)o3)c2)c1	?	i	i	0.0%	?	0.2%
Cc1nc2c(c(C)nn2-c2ccccc2)c(C)c1CCC(=O)Nc1ccc(CN2CCCC2)cc1	?	i	?	20.6µM*	?	14.6µM*
NC(=O)C1(c2ccccc2)CCC(=O)N1c1ccccc1 (configuration not stated)	-5.3%	i	i	2.3%	-7.8%	16.9%
COc1ccc(NC(=O)CSc2nc3ccccc3cc2Cc2ccccc2)cc1	8.6%	i	i	-13.4%	27.2%	-7.9%
Cc1cccc(NC(=O)CCCN2C(=S)NC(C)(C)CC2C)c1C (configuration not stated)	-8.5%	i	i	6.2%	1.6%	20.9%

Screening data (PubChem BioAssay)
